Data on 16 molecules can be found in PubChem BioAssay (Tox21).

A number with no mark means an inactive call. Calls of active or inactive are those of the source. Unless noted, the call rests on the fitted dose curve; in most records, active means well fitted curve in the direction sought with a large enough effect in the repeat runs; inconclusive means weak or mixed curves; inactive means no such curve, though single readings can be large; an effect the other way counts as inactive or inconclusive.

Assay [1] in a line: qHTS assay to identify small molecule antagonists of the glucocorticoid receptor (GR) signaling pathway - cell viability counter screen (AID 720693). Further: nearly all actives have a fitted effect of over 55% in size. Further: potency means the concentration at half of the fitted maximal effect. In general terms: In qHTS, concentration-response curves come from the screen itself.
Assay [2] in a line: qHTS assay for identifying genotoxic compounds that show differential cytotoxicity against isogenic chicken DT40 cell lines with known DNA damage response pathways - wild type cell line (AID 743012). Further: nearly all actives have a fitted effect of over 60% in size. Further: potency means the concentration at half of the fitted maximal effect. Put shortly: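 Wild type DT40, 300 cells/well, ~0.5 h settle at 37 C/5% CO2; compounds in DMSO added by pintool; 40 h at 37 C/5% CO2; CellTiter-Glo, 30 min RT; luminescence.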
Assay [3] can be described thus: qHTS assay for identifying genotoxic compounds that show differential cytotoxicity against isogenic chicken DT40 cell lines with known DNA damage response pathways - Rev3 mutant cell line (AID 743014). Further: nearly all actives have a fitted effect of over 55% in size. Further: potency means the concentration at half of the fitted maximal effect.
Assay [4] in a line: qHTS assay to identify small molecule antagonists of the androgen receptor (AR) signaling pathway - cell viability counter screen (AID 743033; further: nearly all actives have a fitted effect of over 45% in size; further: potency means the concentration at half of the fitted maximal effect).
Assay [5] in a line: qHTS assay to identify small molecule antagonists of the androgen receptor (AR) signaling pathway using the MDA cell line - cell viability counter screen (AID 743041; further: nearly all actives have a fitted effect of over 45% in size; further: potency means the concentration at half of the fitted maximal effect). Summed up:
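Same-well cytotoxicity was assessed by CellTiter-Fluor in MDA-kb2 AR-luc cells after 16 h of compound treatment under R1881 agonism.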

A short description of assay [6]: qHTS assay to identify small molecule antagonists of the thyroid receptor (TR) signaling pathway - cell viability counter screen (AID 743064). Further: nearly all actives have a fitted effect of over 50% in size. Further: potency means the concentration at half of the fitted maximal effect. Summed up:
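Fluorescence from CellTiter-Fluor, added after 23.5 h exposure at 37 °C, reported viability of GH3.TRE-Luc cells co-treated with compound and 1 nM T3. Measured in the same wells as the luciferase TR readout.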

Assay [7] relates to thyroid hormone receptor (rat, GH3 cells). In words: qHTS assay to identify small molecule agonists of the thyroid receptor (TR) signaling pathway (AID 743066; calls by dose curve; further: on the % scale 0 is the no-effect control and ±100 the full control effect).
A short description of assay [8]: qHTS assay to identify small molecule antagonists of the estrogen receptor alpha (ER-alpha) signaling pathway - cell viability counter screen (AID 743074; calls by dose curve;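 further: HEK293 cells carrying ER-alpha-UAS-bla reporter stimulated with 17beta-estradiol; nearly all actives have a fitted effect of over 45% in size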; further: potency means the concentration at half of the fitted maximal effect).
The target in assay [9] is Estrogen receptor (Homo sapiens) (UniProt P03372). In words: qHTS assay to identify small molecule agonists of the estrogen receptor alpha (ER-alpha) signaling pathway using the BG1 cell line (AID 743079). Further: nearly all actives have a fitted effect of over 20% in size. Further: potency means the concentration at half of the fitted maximal effect. On activation: on the % scale 0 is the no-effect control and ±100 the full control effect. Particulars: BG1Luc4E2 cells, ERE-luciferase agonist, 22 h.
A short description of assay [10]: qHTS assay to identify small molecule antagonists of the estrogen receptor alpha (ER-alpha) signaling pathway using the BG1 cell line (AID 743080; calls by dose curve;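 further: BG1 cells stimulated with 17beta-estradiol alongside compound; nearly all actives have a fitted effect of over 25% in size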; further: potency means the concentration at half of the fitted maximal effect). Put shortly: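 Seeding, 24 h rest, compound transfer from DMSO, 17beta-estradiol addition, 21.5 h incubation, CellTiter-Fluor (30 min, 37 C), then ONE-Glo (30 min, room temperature): this sequence was run on BG1-Luc-4E2 reporter cells.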

For a further assay, the target named is Aromatase (Homo sapiens) (UniProt P11511). In words: qHTS assay to identify aromatase inhibitors (AID 743083). Further: nearly all actives have a fitted effect of over 55% in size. Further: potency means the concentration at half of the fitted maximal effect.
For assay [11], the target named is Androgen receptor (Homo sapiens) (UniProt P10275). In words: qHTS assay to identify small molecule antagonists of the androgen receptor (AR) signaling pathway (AID 743035; active means well fitted inhibition curve with a large enough effect in the signal ratio in the repeat runs, not every such curve was filed as active; inconclusive means weak or mixed curves, or effect the other way; inactive means no such curve, though single readings can be large or run the other way; the % refers to the signal ratio; further: potency means the concentration at half of the fitted maximal effect). Put shortly:
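Fluorescence from a beta-lactamase FRET substrate (LiveBLAzer B/G, 2 h, room temperature) measured inhibition of R1881-stimulated signaling in GeneBLAzer AR-UAS-bla HEK293 cells exposed to compound for 16 h at 37C.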

The target is the same in assay [12]. In words: qHTS assay to identify small molecule agonists of the androgen receptor (AR) signaling pathway using the MDA cell line (AID 743040; further: on the % scale 0 is the no-effect control and ±100 the full control effect; nearly all actives have a fitted effect of over 20% in size). Summed up:
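Human breast carcinoma MDA-kb2 reporter cells (MMTV-luc, AR/GR elements) were treated for 16 h at 37C in 0% CO2 following a 5 h settling period. Signal was quantified by ONE-Glo luminescence.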

Assay [13] shares this target. In words: qHTS assay to identify small molecule antagonists of the androgen receptor (AR) signaling pathway using the MDA cell line (AID 743042; further: nearly all actives have a fitted effect of over 55% in size; further: potency means the concentration at half of the fitted maximal effect). Summed up:
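MDA-kb2 breast carcinoma cells carrying MMTV-luciferase (AR/GR responsive) were co-treated with compounds and the agonist R1881 for 16 h at 37C. Inhibition read as ONE-Glo luminescence; CellTiter-Fluor fluorescence measured in parallel for cytotoxicity.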

Assay [14] addresses Estrogen receptor (Homo sapiens) (UniProt P03372). In words: qHTS assay to identify small molecule antagonists of the estrogen receptor alpha (ER-alpha) signaling pathway (AID 743069; active means well fitted curve in the direction sought with a large enough effect in the signal ratio in the repeat runs, not every such curve was filed as active; inconclusive means weak or mixed curves, or effect the other way; inactive means no such curve, though single readings can be large or run the other way; the % refers to the signal ratio; further: potency means the concentration at half of the fitted maximal effect). Put shortly: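 Reporter cells (ER-alpha-bla, HEK293 background) are conditioned overnight in stripped-serum medium (2% charcoal-stripped FBS). Compound and 17beta-estradiol exposure runs 18 hr at 37C, 5% CO2.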

Assay [15] has the same target. In words: qHTS assay to identify small molecule agonists of the estrogen receptor alpha (ER-alpha) signaling pathway (AID 743075; calls by dose curve;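 further: HEK293 GripTite cells with ER-alpha and UAS-driven beta-lactamase reporter; on the % scale 0 is the no-effect control and ±100 the full control effect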). The settings on record: HEK293 ER-alpha-UAS-bla, beta-lactamase FRET ratio, 18 h; activation: at 70.1 µM (top of the series).
Assay [16] in a line: qHTS assay to identify small molecule antagonists of the estrogen receptor alpha (ER-alpha) signaling pathway using the BG1 cell line - cell viability counter screen (AID 743081).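 Further: compound given together with 17beta-estradiol as the ER stimulus; nearly all actives have a fitted effect of over 45% in size.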 Further: potency means the concentration at half of the fitted maximal effect.
Assay [17] in a line: qHTS assay to identify small molecule antagonists of the thyroid receptor (TR) signaling pathway (AID 743065). Further: nearly all actives have a fitted effect of over 55% in size. Further: potency means the concentration at half of the fitted maximal effect. Put shortly: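 GH3.TRE-Luc rat pituitary cells (two TREs driving luciferase) were dosed with compound, then stimulated with 1 nM T3 (final) for 23.5 h at 37 C. ONE-Glo luminescence was the read-out, with CellTiter-Fluor fluorescence as the cytotoxicity counter-screen.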

The nature of assay [18]: qHTS assay for identifying genotoxic compounds that show differential cytotoxicity against isogenic chicken DT40 cell lines with known DNA damage response pathways - Rad54/Ku70 mutant cell line (AID 743015). Further: potency means the concentration at half of the fitted maximal effect; nearly all actives have a fitted effect of over 60% in size.

Estrogen receptor (Homo sapiens), sequence (P03372 whole entry, looked up): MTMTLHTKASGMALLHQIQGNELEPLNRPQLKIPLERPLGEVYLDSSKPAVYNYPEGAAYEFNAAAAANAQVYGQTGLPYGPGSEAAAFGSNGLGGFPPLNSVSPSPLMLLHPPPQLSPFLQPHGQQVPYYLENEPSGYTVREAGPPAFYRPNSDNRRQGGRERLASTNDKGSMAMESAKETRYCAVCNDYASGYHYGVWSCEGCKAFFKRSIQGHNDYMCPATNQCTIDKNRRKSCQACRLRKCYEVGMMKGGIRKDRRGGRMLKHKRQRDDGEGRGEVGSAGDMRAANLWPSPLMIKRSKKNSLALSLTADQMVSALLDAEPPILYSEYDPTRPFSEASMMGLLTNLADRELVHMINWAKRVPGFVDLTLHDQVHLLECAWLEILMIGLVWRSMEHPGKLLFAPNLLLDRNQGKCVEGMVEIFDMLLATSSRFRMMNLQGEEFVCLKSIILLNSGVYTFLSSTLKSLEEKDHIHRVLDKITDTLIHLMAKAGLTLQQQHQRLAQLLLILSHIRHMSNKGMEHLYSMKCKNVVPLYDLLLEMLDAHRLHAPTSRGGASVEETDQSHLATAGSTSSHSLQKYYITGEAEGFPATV
Androgen receptor (Homo sapiens), sequence (P10275 whole entry, looked up): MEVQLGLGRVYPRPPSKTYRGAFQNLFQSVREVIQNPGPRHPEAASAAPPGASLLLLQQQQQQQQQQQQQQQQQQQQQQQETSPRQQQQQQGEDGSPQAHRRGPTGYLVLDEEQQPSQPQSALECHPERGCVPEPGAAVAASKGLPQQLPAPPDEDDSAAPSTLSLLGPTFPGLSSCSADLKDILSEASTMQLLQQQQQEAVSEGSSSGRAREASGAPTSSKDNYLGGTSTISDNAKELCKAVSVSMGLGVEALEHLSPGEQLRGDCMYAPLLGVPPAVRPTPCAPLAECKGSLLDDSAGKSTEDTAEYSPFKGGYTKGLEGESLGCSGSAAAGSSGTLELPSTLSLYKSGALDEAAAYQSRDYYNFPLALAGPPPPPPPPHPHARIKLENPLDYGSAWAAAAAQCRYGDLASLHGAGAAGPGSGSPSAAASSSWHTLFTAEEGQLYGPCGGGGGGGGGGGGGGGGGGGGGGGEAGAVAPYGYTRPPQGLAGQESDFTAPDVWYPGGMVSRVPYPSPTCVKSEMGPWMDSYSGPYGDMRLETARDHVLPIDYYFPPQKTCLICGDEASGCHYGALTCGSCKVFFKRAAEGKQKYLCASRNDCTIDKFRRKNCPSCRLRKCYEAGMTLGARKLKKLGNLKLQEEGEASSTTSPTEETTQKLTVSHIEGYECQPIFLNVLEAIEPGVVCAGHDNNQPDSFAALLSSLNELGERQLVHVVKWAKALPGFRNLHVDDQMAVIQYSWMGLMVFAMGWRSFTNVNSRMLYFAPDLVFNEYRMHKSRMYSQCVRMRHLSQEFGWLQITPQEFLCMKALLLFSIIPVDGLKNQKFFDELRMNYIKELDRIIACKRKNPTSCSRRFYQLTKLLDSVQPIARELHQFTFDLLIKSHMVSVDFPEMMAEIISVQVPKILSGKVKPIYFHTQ
Aromatase (Homo sapiens), sequence (P11511 whole entry, looked up): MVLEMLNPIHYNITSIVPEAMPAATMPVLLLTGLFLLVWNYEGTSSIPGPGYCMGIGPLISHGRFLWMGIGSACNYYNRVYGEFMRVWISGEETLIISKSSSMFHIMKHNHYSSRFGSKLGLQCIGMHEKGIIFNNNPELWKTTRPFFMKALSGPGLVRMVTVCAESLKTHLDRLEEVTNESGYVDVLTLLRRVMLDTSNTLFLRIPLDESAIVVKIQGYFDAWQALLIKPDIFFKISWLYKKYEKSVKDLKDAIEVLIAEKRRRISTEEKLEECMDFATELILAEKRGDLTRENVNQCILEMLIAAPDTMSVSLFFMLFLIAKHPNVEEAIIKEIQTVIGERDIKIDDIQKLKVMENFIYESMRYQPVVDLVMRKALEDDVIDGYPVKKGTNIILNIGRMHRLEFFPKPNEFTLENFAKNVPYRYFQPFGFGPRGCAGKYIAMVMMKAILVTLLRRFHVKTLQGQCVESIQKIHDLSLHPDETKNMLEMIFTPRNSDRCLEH

`Cc1cccc2c1cc1ccc3cccc4ccc2c1c34`: the Potency entry in assay [1], in assay [2], in assay [3], in assay [4], in assay [5] and in assay [6] was “inactive” each time. The Potency result (in [7]; in assay [8]; in assay [10]; with Aromatase (Homo sapiens)) was “inactive” throughout. Moreover, the activation in assay [9] (at 95 µM (top of the series)) is 15.8%.

For the molecule `N#CSc1ccc(N)c([N+](=O)[O-])c1`, the Potency is 55.3 µM (active) in [1]; 12.3 µM (active) in [2]; 6.9 µM (active) in [3]; 24.7 µM (active) in assay [4]; 43.9 µM (active) in assay [11]; 61.5 µM (active) in assay [5]. The Potency is 61.5 µM (active) in [13]; 54.8 µM (active) in [6]; 27.7 µM [inconclusive] (active) in [14]; 54.8 µM (active) in [16]; 27.5 µM (active) in the assay with Aromatase (Homo sapiens). The Potency result in assay [12], in assay [7], in assay [8] and in [15] was “inactive” throughout. Further, the activation in assay [9] (at 95 µM (top of the series)) was -0.741%.

In the case of `CCC1=C[C@@H]2CN(C1)Cc1c([nH]c3ccccc13)[C@@](C(=O)OC)(c1cc3c(cc1OC)N(C)[C@H]1[C@@](O)(C(=O)OC)[C@H](OC(C)=O)[C@]4(CC)C=CCN5CC[C@]31[C@@H]54)C2`, the Potency entry (in assay [1]; in assay [4]; in assay [5]; in [8]; in assay [10]; in the assay with Aromatase (Homo sapiens)) was “inactive” in each case. For the same molecule, the Potency in assay [2] was 0.075 µM (active); in assay [3] it was 0.0841 µM (active); in [6] it was 4.73 µM (active); in [17], 1.88 µM (active).

On to `CC(C)(C)C(=O)OCOC(=O)[C@@H]1N2C(=O)[C@@H](NC(=O)[C@H](N)c3ccccc3)[C@H]2SC1(C)C`, for which the Potency entry in assay [1], in assay [2], in [3], in assay [6], in assay [17] and in assay [7] was “inactive” each time. In addition, the Potency result (in assay [14]; in assay [8]; in [15]; in assay [10]; in assay [16]; in the assay with Aromatase (Homo sapiens)) was “inactive” throughout. For the same molecule, the activation in assay [9] (at 32.5 µM (top of the series)) was 0.598%.

As for `CN(C)c1ccc(SC#N)cc1`, the Potency entry in assay [1], in assay [4], in assay [5], in assay [7], in assay [8] and in assay [15] was “inactive” each time. Besides, the Potency entry (in [10]; in assay [16]; with Aromatase (Homo sapiens)) was “inactive” in each case. Moreover, the Potency in assay [2] is 27.3 µM (active); in assay [3], 30.6 µM (active); in assay [9] it was 61.1 µM (active).

With `CCCCCCCCNC(C)C(O)c1ccc(SC(C)C)cc1` (stereo not drawn), the Potency was 10.7 µM (active) in assay [1]; 1.88 µM (active) in [2]; 1.68 µM (active) in assay [3]; 21.3 µM (active) in assay [4]; 5.31 µM (active) in assay [6]; 5.96 µM (active) in [17]. The Potency in assay [8] is 9.52 µM (active); with Aromatase (Homo sapiens), 29.8 µM (active). In addition, the Potency entry in assay [12] and in assay [13] was “inactive” each time.

In the case of `CC(NN)c1ccccc1` (stereo not drawn), the Potency result in assay [1], in [2], in assay [3], in assay [4], in assay [5] and in assay [8] was “inactive” each time. In addition, the Potency entry (in [10]; in assay [16]; in the assay with Aromatase (Homo sapiens)) was “inactive” throughout.

Turning to `CCCCCCCCCCCCCCCCCC[N+](C)(C)Cc1ccccc1`, the Potency is 19.7 µM (active) in [1]; 0.978 µM (active) in assay [2]; 0.777 µM (active) in assay [3]; 19.7 µM (active) in assay [4]; 17.4 µM (active) in assay [5]; 12.3 µM (active) in assay [13]. Besides, the Potency in assay [6] was 11 µM (active); in [17], 7.77 µM (active); in [8], 22.1 µM (active); with Aromatase (Homo sapiens), 21.9 µM (active). Moreover, the Potency entry in assay [12] and in assay [7] was “inactive” in each case.

With `O=C1c2ccccc2Cc2ccccc21`, the Potency entry in assay [1], in assay [2], in assay [3], in [4], in [5] and in assay [17] was “inactive” in each case. The Potency entry (in [7]; in assay [8]; in the assay with Aromatase (Homo sapiens)) was “inactive” each time. Also, the figures for the Potency in [6] and in assay [9] were 5.49 µM (active) and 7.75 µM (active), respectively.

`CCCCCCCC/C=C\CCCCCCCCOCCO`: the Potency in [1] is 31.9 µM (active); in [2], 5.62 µM (active); in [3], 5.62 µM (active); in [4], 22.6 µM (active); in assay [6], 25.1 µM (active); in [17], 11.2 µM (active). The Potency in assay [14] is 9 µM [inconclusive] (active); in assay [8], 56.8 µM (active); in [10], 10 µM (active); in assay [16] it was 39.8 µM (active); with Aromatase (Homo sapiens), 35.5 µM (active). Further, in assay [7], the Potency result is “inactive”.

`CCCCCCCCCCCC(=O)NCCCN(C)C`: the Potency was 30.9 µM (active) in assay [1]; 6.11 µM (active) in [2]; 10.9 µM (active) in assay [3]; 43.6 µM (active) in assay [4]; 17.2 µM (active) in assay [6]; 49 µM (active) in assay [8]. Also, the Potency in assay [16] is 61.1 µM (active); with Aromatase (Homo sapiens) it was 43.3 µM (active). Besides, the Potency result in assay [12] is “inactive”.

As to `O=[N+]([O-])c1cc([N+](=O)[O-])c2ccc(S(=O)(=O)O)cc2c1O`, the Potency result in [1], in assay [2], in assay [3], in assay [4] and in assay [8] was “inactive” throughout. Moreover, the Potency was 27.1 µM (active) in assay [5] and 54.2 µM (active) in [16].

`COCCCC/C(=N\OCCN)c1ccc(C(F)(F)F)cc1`: the Potency entry in assay [1], in assay [14], in [15], in assay [10] and in assay [16] was “inactive” in each case. The Potency in assay [2] is 6.68 µM (active); in assay [3], 9.44 µM (active); in [18] it was 10.6 µM (active); in assay [6] it was 13.3 µM (active); in [17], 11.9 µM (active); with Aromatase (Homo sapiens) it was 21.1 µM (active). In assay [9] (at 70.3 µM (top of the series)), the activation was -27%.

Consider `O=[N+]([O-])c1cc(Cl)c(Cl)c(Cl)c1Cl`, for which the Potency result in assay [1], in assay [2], in [3], in assay [4], in assay [5] and in assay [7] was “inactive” each time. Further, the Potency entry in assay [8] and in assay [16] was “inactive” in each case.

In the case of `C[C@@H](NCCCc1cccc(C(F)(F)F)c1)c1cccc2ccccc12`, the Potency in assay [1] was 13.4 µM (active); in assay [2] it was 5.31 µM (active); in assay [3], 5.96 µM (active); in [4] it was 19 µM (active); in [6], 7.5 µM (active); in assay [17], 8.41 µM (active). Further, the Potency in [8] is 23.9 µM (active); in the assay with Aromatase (Homo sapiens), 13.3 µM (active). The Potency result in assay [12] and in [5] was “inactive” each time.

In the case of `CC[C@@]1(O)C(=O)OCc2c1cc1n(c2=O)Cc2cc3c(CN(C)C)c(O)ccc3nc2-1`, the Potency entry in [1], in [7], in assay [8] and in assay [15] was “inactive” throughout. For the same molecule, the Potency in [2] was 1.33 µM (active); in assay [3], 1.19 µM (active); in [18], 0.841 µM (active); in assay [17], 2.37 µM (active); in assay [14] it was 12 µM [inconclusive] (active); in [10], 7.5 µM (active). Besides, the Potency in the assay with Aromatase (Homo sapiens) was 5.31 µM (active).
